In PubChem BioAssay (EPA / NIEHS):
Results filed as inconclusive are left out. Calls of active or inactive are those of the source. Rule for the calls, unless noted: active = hit-call score of the fitted dose curve at least 0.9, where 1 is the maximum; inactive = score below 0.9.

How the values were obtained:
[1] = ATG_TAL_CIS: Attagene CIS-FACTORIAL HepG2 Assay for human TAL Basal Promoter (AID 2282966); settings: HepG2 Attagene cis-factorial TAL promoter reporter; actives raise or lower the signal;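 note: background control endpoint measuring basal TAL promoter reporter mRNA not a specific factor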
Method in brief: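 Human hepatoma HepG2 cells, transfected with promoter-regulated reporter units, were treated 24 h. Reporter transcript levels, measured through RT-PCR and capillary electrophoresis, were fitted for gain or loss relative to DMSO.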

[2] = ATG_TGFb_CIS: Attagene CIS-FACTORIAL HepG2 Assay for human Transforming Growth Factor (TGF) (AID 2282967); settings: HepG2 Attagene CIS TGFb reporter, mRNA transcription; actives raise or lower the signal
Method in brief: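 Bidirectional fitting relative to DMSO gave the endpoint. Underlying data: reporter mRNA from HepG2 cells carrying transiently transfected cis-regulated reporter constructs, harvested 24 h after dosing and analyzed by RT-PCR and capillary electrophoresis.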

[3] = ATG_VDRE_CIS: Attagene CIS-FACTORIAL HepG2 Assay for human Vitamin D Receptor Element (VDRE) (AID 2282968); settings: HepG2 VDRE cis-reporter transcription, actives raise or lower the signal
Method in brief: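 Readout is VDRE-driven reporter mRNA reflecting endogenous factor activity in human HepG2 cells, sampled 24 h post-dose. Quantification used labelled RT-PCR products separated by capillary electrophoresis; bidirectional analysis relative to DMSO.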

[4] = target: X-box-binding protein 1 (Homo sapiens) (UniProt P17861); assay: ATG_Xbp1_CIS: Attagene CIS-FACTORIAL HepG2 Assay for human X-box Binding Protein 1 (XBP1) (AID 2282972); settings: HepG2 XBP1 cis-element reporter, Attagene multiplex; actives raise or lower the signal
Method in brief: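 Multiplexed cis-reporter readout in transfected HepG2 liver cells. Exposure lasted 24 hours. Activity in either direction was fitted against DMSO as negative control and baseline.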

[5] = ATG_M_19_TRANS: Attagene TRANS-FACTORIAL HepG2 Assay for M19 Transcription Factor (Internal Marker) (AID 2282974; active = hit-call score of the fitted dose curve at least 0.9, where 1 is the maximum); settings: HepG2 Attagene TRANS-FACTORIAL M19 internal marker reporter
Method in brief: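 HepG2 cells transiently transfected with multiple GAL4-UAS reporter transcription units were exposed to chemicals for 24 h. Reporter mRNA was read by RT-PCR, 6-FAM primer extension, HpaI digestion and capillary electrophoresis; gain of signal fitted relative to DMSO.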

[6] = ATG_GAL4_TRANS: Attagene TRANS-FACTORIAL HepG2 Assay for GAL4 (Internal Marker) (AID 2282976; active = hit-call score of the fitted dose curve at least 0.9, where 1 is the maximum); settings: HepG2 Attagene TRANS GAL4 internal marker reporter
Method in brief: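 Liver HepG2 line bearing multiplexed GAL4-UAS reporter constructs; 24 h chemical treatment. Transcripts were quantified as fluorescent fragments on capillary electrophoresis after RT-PCR and HpaI cut, with activity fitted upward from DMSO.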

[7] = target: Oxysterols receptor LXR-beta (Homo sapiens) (UniProt P55055); assay: ATG_LXRb_TRANS: Attagene TRANS-FACTORIAL HepG2 Assay for human Liver X Receptor beta (LXRb) (AID 2282981; active = hit-call score of the fitted dose curve at least 0.9, where 1 is the maximum); settings: HepG2 Attagene TRANS GAL4-LXRb reporter, mRNA
Method in brief: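 After 24 h chemical treatment of transfected HepG2 cells carrying exogenous NR-Gal4 chimeras, reporter mRNA was quantified by fluorescent RT-PCR and capillary electrophoresis; activity taken as increase over DMSO controls.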

[8] = target: Hepatocyte nuclear factor 4-alpha (Homo sapiens) (UniProt P41235); assay: ATG_HNF4a_TRANS: Attagene TRANS-FACTORIAL HepG2 Assay for human Hepatocyte Nuclear Factor 4 alpha (HNF4a) (AID 2282982; active = hit-call score of the fitted dose curve at least 0.9, where 1 is the maximum); settings: HepG2 HNF4a transactivation reporter, mRNA readout
Method in brief: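 Activity of an exogenous HNF4a–Gal4 fusion scored as induced GAL4-UAS reporter transcripts after 24 h chemical exposure of transfected human HepG2 cells. Read-out via RT-PCR with 6-FAM labelling and capillary electrophoresis; rise over DMSO baseline.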

[9] = ATG_M_32_TRANS: Attagene TRANS-FACTORIAL HepG2 Assay for M32 Transcription Factor (Internal Marker) (AID 2282984; active = hit-call score of the fitted dose curve at least 0.9, where 1 is the maximum); settings: HepG2 Attagene TRANS M32 internal marker reporter
Method in brief: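 Internal background reporter in transfected HepG2: after 24 h chemical exposure, RNA reverse-transcribed, reporter cDNA amplified, fluorescently labelled and HpaI-cut, then sized by capillary electrophoresis. Gain of signal fitted against DMSO control.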

[10] = target: Nuclear receptor subfamily 4 group A member 2 (Homo sapiens) (UniProt P43354); assay: ATG_NURR1_TRANS: Attagene TRANS-FACTORIAL HepG2 Assay for human Nuclear Receptor Related Protein 1 (NURR1) (AID 2282985; active = hit-call score of the fitted dose curve at least 0.9, where 1 is the maximum); settings: HepG2 Attagene TRANS reporter, mRNA readout
Method in brief: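 Reporter transcript induction, measured by RT-PCR with fluorescent labelling, HpaI digestion and capillary electrophoresis, after 24 hr dosing of human HepG2 cells transiently expressing an exogenous NR-Gal4 fusion with GAL4-UAS-driven reporters; DMSO as baseline.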

[11] = target: Transcriptional activator Myb (Homo sapiens) (UniProt P10242); assay: ATG_Myb_CIS: Attagene CIS-FACTORIAL HepG2 Assay for human Myeloblastosis (Myb) Proto-Oncogene Transcription Factor (AID 2282986); settings: HepG2 Attagene CIS-FACTORIAL Myb reporter transcription; actives raise or lower the signal
Method in brief: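 HepG2 cells were transiently transfected with cis-regulated multiple reporter transcription units reflecting endogenous Myb activity, then exposed to compound for 24 hours. Reporter mRNA was measured by RT-PCR with capillary electrophoresis; bidirectional fitting versus DMSO baseline.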

[12] = target: Oxysterols receptor LXR-alpha (Homo sapiens) (UniProt Q13133); assay: ATG_LXRa_TRANS: Attagene TRANS-FACTORIAL HepG2 Assay for human Liver X Receptor alpha (LXRa) (AID 2282980; active = hit-call score of the fitted dose curve at least 0.9, where 1 is the maximum); settings: HepG2 Attagene TRANS reporter, LXRa transactivation
Method in brief: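 In this multiplexed TRANS system, compounds act on HepG2 cells carrying GAL4-UAS reporter units and a receptor-GAL4 fusion for 24 h. Induced reporter RNA is amplified, fluorescently labelled and sized by capillary electrophoresis, with DMSO as baseline.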

[13] = target: Estrogen-related receptor gamma (Homo sapiens) (UniProt P62508); assay: ATG_ERRg_TRANS: Attagene TRANS-FACTORIAL HepG2 Assay for human Estrogen-Related Receptor gamma (ERRg) (AID 2282977; active = hit-call score of the fitted dose curve at least 0.9, where 1 is the maximum;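 note: hits increase reporter signal over DMSO so potencies reflect activators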); settings: HepG2 Attagene TRANS reporter, ERRg transactivation
Method in brief: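 Exogenous NR-Gal4 chimera activity measured as reporter transcript induction after 24 h in transiently transfected HepG2 cells. RNA reverse-transcribed, PCR-amplified, 6-FAM-labelled and resolved by capillary electrophoresis; increase over DMSO baseline.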

[14] = target: Glucocorticoid receptor (Homo sapiens) (UniProt P04150); assay: ATG_GR_TRANS: Attagene TRANS-FACTORIAL HepG2 Assay for human Glucocorticoid Receptor (GR) (AID 2282978; active = hit-call score of the fitted dose curve at least 0.9, where 1 is the maximum;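 note: activators score as hits since higher reporter transcript over DMSO is fitted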); settings: HepG2 Attagene TRANS GR reporter, mRNA transcription
Method in brief: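 HepG2 cells transiently transfected with multiplexed reporter units in which chimeric NR-GAL4 proteins drive GAL4-UAS reporters; 24 h compound exposure. Reporter mRNA measured by RT-PCR, 6-FAM labelling, HpaI digestion and capillary electrophoresis; gain-of-signal fitted versus DMSO.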

[15] = target: Bile acid receptor (Homo sapiens) (UniProt Q96RI1); assay: ATG_FXR_TRANS: Attagene TRANS-FACTORIAL HepG2 Assay for Farnesoid X Receptor (FXR) (AID 2282979; active = hit-call score of the fitted dose curve at least 0.9, where 1 is the maximum;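 note: hits raise reporter mRNA above DMSO so AC50 marks FXR activation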); settings: HepG2 Attagene TRANS FXR-GAL4 reporter transcription
Method in brief: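 After 24 h chemical treatment of transfected HepG2 cells, GAL4-UAS reporter transcripts driven by an exogenous FXR-GAL4 fusion were measured by RT-PCR and capillary electrophoresis. Increases over DMSO were fitted.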

[16] = ATG_M_06_TRANS: Attagene TRANS-FACTORIAL HepG2 Assay for M06 Transcription Factor (Internal Marker) (AID 2282983; active = hit-call score of the fitted dose curve at least 0.9, where 1 is the maximum); settings: HepG2 Attagene TRANS M06 internal marker reporter
Method in brief: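 Multi-reporter-transfected HepG2, 24 h treatment; reporter transcripts quantified via RT-PCR, primer-extension labelling and CE. DMSO-normalized gain-of-signal fit.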

[17] = target: Nuclear respiratory factor 1 (Homo sapiens) (UniProt Q16656); assay: ATG_NRF1_CIS: Attagene CIS-FACTORIAL HepG2 Assay for human Nuclear Respiratory Factor 1 (NRF1) Orphan Gene (AID 2282987); settings: HepG2 NRF1 cis-element reporter, Attagene multiplex; actives raise or lower the signal
Method in brief: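 HepG2 cells transiently transfected with multiple reporter transcription units under cis-regulatory promoter control, so endogenous transcription-factor activity is read. After 24 h compound exposure, reporter mRNA quantified by RT-PCR, fluorescent labelling, HpaI digestion and capillary electrophoresis; bidirectional fitting versus DMSO.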

Measured: AC50

Chain of Hepatocyte nuclear factor 4-alpha (Homo sapiens) (P41235 whole entry, looked up, the tested form may be a part): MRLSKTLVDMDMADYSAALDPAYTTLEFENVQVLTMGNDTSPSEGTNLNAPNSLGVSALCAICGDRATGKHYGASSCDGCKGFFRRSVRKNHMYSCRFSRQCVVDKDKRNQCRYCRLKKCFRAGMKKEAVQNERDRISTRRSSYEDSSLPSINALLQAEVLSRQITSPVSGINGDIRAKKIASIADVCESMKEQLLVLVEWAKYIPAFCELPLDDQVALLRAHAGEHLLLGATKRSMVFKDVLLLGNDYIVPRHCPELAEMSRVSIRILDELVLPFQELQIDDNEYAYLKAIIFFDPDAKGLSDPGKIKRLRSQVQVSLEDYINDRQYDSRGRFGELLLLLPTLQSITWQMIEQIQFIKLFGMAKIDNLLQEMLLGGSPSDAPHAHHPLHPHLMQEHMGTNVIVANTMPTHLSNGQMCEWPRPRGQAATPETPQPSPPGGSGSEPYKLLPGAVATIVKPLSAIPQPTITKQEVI
Chain of Glucocorticoid receptor (Homo sapiens) (P04150 whole entry, looked up, the tested form may be a part): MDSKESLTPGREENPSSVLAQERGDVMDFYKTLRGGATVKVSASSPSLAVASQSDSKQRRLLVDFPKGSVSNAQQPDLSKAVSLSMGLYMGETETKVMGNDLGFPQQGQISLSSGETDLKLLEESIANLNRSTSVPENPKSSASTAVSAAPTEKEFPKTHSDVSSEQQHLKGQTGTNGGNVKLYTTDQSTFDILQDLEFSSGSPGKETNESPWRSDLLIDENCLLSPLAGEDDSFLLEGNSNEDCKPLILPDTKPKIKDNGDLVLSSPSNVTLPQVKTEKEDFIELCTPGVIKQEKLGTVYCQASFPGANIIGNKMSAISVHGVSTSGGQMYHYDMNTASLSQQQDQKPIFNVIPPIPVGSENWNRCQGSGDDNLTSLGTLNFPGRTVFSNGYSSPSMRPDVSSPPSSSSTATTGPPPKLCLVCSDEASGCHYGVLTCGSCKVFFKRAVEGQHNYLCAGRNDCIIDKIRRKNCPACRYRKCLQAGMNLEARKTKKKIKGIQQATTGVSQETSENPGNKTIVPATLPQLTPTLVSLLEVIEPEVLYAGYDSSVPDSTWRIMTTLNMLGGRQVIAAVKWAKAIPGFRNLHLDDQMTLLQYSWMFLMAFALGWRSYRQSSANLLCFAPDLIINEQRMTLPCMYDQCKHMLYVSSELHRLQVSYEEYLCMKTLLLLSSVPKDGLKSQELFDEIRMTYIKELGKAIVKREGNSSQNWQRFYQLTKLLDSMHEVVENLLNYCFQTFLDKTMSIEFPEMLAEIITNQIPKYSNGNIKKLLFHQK
Chain of Transcriptional activator Myb (Homo sapiens) (P10242 whole entry, looked up): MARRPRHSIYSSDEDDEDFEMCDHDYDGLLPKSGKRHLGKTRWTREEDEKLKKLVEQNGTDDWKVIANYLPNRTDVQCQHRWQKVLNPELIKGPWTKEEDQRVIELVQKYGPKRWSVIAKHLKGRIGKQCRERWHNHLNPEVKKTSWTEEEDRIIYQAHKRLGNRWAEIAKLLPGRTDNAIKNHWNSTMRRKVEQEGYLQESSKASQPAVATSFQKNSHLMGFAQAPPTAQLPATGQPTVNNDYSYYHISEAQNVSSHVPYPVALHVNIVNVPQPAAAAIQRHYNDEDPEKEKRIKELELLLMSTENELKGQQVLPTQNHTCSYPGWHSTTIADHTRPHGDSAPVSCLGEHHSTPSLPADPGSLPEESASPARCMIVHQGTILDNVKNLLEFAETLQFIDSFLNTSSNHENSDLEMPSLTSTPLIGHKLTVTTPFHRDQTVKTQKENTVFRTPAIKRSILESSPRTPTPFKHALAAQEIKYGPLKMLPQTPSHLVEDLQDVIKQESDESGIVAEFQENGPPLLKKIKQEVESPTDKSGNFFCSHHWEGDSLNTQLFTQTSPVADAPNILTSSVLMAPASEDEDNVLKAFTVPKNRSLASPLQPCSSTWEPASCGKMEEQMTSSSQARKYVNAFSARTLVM
Chain of Oxysterols receptor LXR-alpha (Homo sapiens) (Q13133 whole entry, looked up, the tested form may be a part): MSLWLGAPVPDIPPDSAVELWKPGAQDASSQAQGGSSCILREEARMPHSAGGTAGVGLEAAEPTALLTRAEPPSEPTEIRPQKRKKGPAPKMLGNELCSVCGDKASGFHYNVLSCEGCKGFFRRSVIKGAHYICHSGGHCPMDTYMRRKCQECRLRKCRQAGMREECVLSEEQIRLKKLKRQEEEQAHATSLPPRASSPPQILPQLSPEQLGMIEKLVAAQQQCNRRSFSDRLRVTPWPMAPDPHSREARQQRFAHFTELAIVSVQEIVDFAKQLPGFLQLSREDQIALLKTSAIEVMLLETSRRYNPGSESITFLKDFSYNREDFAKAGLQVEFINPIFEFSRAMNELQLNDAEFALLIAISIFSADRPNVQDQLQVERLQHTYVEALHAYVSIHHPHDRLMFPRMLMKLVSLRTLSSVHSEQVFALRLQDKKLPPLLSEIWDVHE
Chain of Bile acid receptor (Homo sapiens) (Q96RI1 whole entry, looked up, the tested form may be a part): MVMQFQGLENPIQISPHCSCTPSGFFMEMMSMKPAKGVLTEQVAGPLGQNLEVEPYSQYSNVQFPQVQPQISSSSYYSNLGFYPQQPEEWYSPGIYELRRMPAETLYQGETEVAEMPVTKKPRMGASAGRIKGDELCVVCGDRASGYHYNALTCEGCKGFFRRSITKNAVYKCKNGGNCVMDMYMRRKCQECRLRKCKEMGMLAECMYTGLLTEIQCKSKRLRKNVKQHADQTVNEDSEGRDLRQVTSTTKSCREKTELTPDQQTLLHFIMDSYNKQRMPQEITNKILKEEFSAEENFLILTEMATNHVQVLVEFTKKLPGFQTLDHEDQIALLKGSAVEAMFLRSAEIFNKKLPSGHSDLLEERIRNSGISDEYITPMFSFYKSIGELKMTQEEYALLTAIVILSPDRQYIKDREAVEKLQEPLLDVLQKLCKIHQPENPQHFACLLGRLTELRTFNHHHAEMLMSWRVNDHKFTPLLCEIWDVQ
Chain of Oxysterols receptor LXR-beta (Homo sapiens) (P55055 whole entry, looked up, the tested form may be a part): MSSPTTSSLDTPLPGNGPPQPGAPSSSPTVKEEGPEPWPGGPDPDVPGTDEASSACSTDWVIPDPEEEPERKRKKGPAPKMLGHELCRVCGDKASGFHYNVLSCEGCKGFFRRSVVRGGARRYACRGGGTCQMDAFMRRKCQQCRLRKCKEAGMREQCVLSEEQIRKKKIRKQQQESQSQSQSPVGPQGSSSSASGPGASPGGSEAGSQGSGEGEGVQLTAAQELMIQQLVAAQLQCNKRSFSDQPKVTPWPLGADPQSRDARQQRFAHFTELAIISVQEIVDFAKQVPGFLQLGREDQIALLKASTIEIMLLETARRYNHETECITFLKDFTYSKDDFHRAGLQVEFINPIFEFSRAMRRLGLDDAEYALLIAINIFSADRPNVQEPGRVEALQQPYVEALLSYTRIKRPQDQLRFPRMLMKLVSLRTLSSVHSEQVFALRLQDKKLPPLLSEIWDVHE
Chain of X-box-binding protein 1 (Homo sapiens) (P17861 whole entry, looked up): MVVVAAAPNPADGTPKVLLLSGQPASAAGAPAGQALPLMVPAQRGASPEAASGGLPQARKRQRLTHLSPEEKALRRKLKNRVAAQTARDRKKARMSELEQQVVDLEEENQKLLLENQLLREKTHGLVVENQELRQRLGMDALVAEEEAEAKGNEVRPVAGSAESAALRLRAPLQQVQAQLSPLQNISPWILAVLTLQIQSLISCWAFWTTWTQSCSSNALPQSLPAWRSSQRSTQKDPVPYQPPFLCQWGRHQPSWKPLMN
Chain of Nuclear receptor subfamily 4 group A member 2 (Homo sapiens) (P43354 whole entry, looked up, the tested form may be a part): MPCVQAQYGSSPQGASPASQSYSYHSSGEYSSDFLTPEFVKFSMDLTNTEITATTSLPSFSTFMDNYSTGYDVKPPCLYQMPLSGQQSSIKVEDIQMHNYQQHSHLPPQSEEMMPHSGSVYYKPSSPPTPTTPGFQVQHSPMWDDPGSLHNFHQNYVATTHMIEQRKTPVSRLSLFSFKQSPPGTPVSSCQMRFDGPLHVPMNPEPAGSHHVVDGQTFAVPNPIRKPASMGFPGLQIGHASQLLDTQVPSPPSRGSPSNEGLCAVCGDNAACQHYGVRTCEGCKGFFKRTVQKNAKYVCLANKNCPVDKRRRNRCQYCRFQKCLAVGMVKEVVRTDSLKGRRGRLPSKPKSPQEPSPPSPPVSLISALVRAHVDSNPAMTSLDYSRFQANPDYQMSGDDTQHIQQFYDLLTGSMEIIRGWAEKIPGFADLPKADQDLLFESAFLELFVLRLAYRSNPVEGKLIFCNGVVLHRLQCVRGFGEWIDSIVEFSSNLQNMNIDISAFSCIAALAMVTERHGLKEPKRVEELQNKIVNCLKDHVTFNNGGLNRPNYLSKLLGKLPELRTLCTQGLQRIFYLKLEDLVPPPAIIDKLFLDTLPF
Chain of Nuclear respiratory factor 1 (Homo sapiens) (Q16656 whole entry, looked up): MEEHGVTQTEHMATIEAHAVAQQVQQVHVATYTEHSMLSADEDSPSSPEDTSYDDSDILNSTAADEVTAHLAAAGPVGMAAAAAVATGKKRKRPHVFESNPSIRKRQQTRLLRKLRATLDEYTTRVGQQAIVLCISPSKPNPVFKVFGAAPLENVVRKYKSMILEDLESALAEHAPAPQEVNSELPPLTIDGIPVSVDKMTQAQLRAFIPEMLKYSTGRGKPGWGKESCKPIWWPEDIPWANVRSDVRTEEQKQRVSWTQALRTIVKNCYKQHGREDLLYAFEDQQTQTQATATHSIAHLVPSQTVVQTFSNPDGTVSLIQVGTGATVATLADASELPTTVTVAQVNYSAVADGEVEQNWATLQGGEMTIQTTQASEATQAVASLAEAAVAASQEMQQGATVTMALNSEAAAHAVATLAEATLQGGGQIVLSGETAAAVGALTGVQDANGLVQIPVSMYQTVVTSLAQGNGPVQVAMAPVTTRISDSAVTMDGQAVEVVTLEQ

CC=CC=CCOC(=O)C(C)C
not listed: [12] | [13] | [14] | [15] | [16] | [17]
inactive: all other assays above

O=C(O)CCCCCCCCCCCC(=O)O
inactive: [1] | [2] | [3] | [4] | [5] | [12] | [11]

CCC(C)=O
not listed: [5] | [9] | [10] | [12]
inactive: all other assays above

CCCCCCCCCC(C)C=O (configuration not stated)
inactive: [1] | [2] | [3] | [4] | [5] | [12] | [9] | [11] | [17]

CC(C)c1ccccc1O
inactive: [1] | [2] | [3] | [4] | [5] | [12] | [16] | [11] | [17]

Cc1ncc[nH]1
not listed: [6] | [9] | [10] | [13] | [14]
inactive: all other assays above

CCc1cc(Cc2cc(CC)cc(C(C)(C)C)c2O)c(O)c(C(C)(C)C)c1
active: [3] 4.77 µM | [4] 16.9 µM
not listed: [5] | [6] | [9] | [10]
inactive: all other assays above

C=CC(C)(O)CCC=C(C)C (configuration not stated)
not listed: [5] | [8] | [10] | [13]
inactive: all other assays above

O=C(CS)OCCOC(=O)CS
active: [1] 62.2 µM | [10] 52.4 µM
not listed: [5] | [7] | [9] | [12] | [13] | [14]
inactive: all other assays above

O=C(CC(=O)c1ccccc1)c1ccccc1
active: [4] 45.1 µM | [11] 100 µM | [17] 176 µM
not listed: [5] | [6] | [8] | [12] | [13]
inactive: all other assays above

CS(C)=O
inactive: [1] | [2] | [3] | [4] | [5] | [8] | [11] | [17]

CCC(Cl)C(Cl)C(Cl)CC(Cl)C(Cl)C(C)Cl (configuration not stated)
active: [2] 64.6 µM | [3] 3.17 µM | [15] 11 µM
not listed: [5] | [6] | [13]
inactive: all other assays above
